CYP2C19 inhib: blockers of cytochrome P450 2C19 activity – biochemical, luminescence, ADME assay, primary screen; P33261; AID 778, 2007; CYP2C19 Supersomes, luciferin-H EGE luminescence, 30 min; hit rate 21% among 96,000; inhibition, % at 5 µM;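 active means CYP2C19 inhibition above a set limit at 5 µM in the primary screen, cut at about 50% in these data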;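 further: plate controls were negative control wells for no effect and 2.5 mM tranylcypromine positive control for full effect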
Target sequence (P33261 whole entry, looked up): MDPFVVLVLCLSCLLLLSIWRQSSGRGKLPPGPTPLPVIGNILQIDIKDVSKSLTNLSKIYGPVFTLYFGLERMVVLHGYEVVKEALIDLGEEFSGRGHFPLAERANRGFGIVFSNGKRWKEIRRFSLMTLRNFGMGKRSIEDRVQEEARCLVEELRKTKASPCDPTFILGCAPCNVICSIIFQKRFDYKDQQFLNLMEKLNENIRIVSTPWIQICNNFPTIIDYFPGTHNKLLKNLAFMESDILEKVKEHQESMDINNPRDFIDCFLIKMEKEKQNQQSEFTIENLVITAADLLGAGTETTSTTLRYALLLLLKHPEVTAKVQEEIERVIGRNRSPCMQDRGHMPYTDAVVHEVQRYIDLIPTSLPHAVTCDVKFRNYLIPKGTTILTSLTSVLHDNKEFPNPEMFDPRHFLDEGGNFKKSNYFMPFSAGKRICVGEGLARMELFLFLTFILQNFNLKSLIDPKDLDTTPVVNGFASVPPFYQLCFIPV
CYP2C19 activ: human CYP2C19 activators, primary screen, biochemical, luminescence. Cytochrome P450 2C19 (Homo sapiens), P33261. recombinant CYP2C19, luciferin-H EGE luminescence; active compounds read high; 0 = fully inhibited enzyme, 1 = untreated enzyme. activation factor at 5 µM. 96,000 tested, under 10 active. AID 1025, 2008;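 active means activation factor of at least 2 at 5 µM in the primary screen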;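 further: 0 = wells with 2.5 mM tranylcypromine and 1 = vehicle-only wells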
CYP2C9 inhib: blockers of cytochrome P450 2C9 activity – biochemical, luminescence, ADME assay, primary screen | P11712 | CYP2C9 Supersomes, luciferin-H conversion | inhibition, % at 5 µM | hit rate 20% among 96,000;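 active means blocking of liver enzyme CYP2C9 beyond about 50% at 5 µM, limit read from the data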
CYP2C9 act: human CYP2C9 activators, primary screen, biochemical, luminescence; Cytochrome P450 2C9 (Homo sapiens), P11712; recombinant CYP2C9, luciferin-H conversion; active compounds read high; factor 1 = untreated enzyme, 0 = blocked; activation factor at 5 µM; hit rate 1.4% among 96,000; AID 1024, 2008;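 active means activation factor of 2 or more for CYP2C9 at a 5 µM dose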;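 further: 0 = sulfaphenazole-blocked wells and 1 = vehicle-only wells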
Pyk2 oligo antag: antagonists of Pyk2 self-association, primary screen, Q293 cells, FERM NanoBiT luminescence, HTS. Protein-tyrosine kinase 2-beta (Homo sapiens), Q14289. hit rate 0.83% among 99,000. active compounds read low. z-score (the deposit names both 25 µM and 10 µM);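 active means Z-score of -3 or lower, scaled per plate to the spread of control and sample wells; inactive means z-score above -3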;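 further: negative z-score means lost luminescence so less FERM oligomerization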
Numbers without * were called inactive; . = no result given. Hits are enriched below; roughly 28% of the tested compounds scored in any of these assays.

SMILES	CYP2C19 inhib	CYP2C19 activ	CYP2C9 inhib	CYP2C9 act	Pyk2 oligo antag
O=C(CCC1CCCCC1)NCc1ccncc1	89*	0.1	47	0.5	0.72
O=C(Nc1nnc(C2CCCC2)s1)C1CCC1	33	0.7	56*	0.4	0.19
CCOC(=O)C(C)c1nc2ccccc2[nH]c1=O (stereo not drawn)	11	0.9	-8	1.1	0.38
Cc1ccc(NC(=O)CC2C(=O)NC3CCCCC3N2C(=O)c2ccc(F)cc2)cc1C (stereo not drawn)	8	0.9	64*	0.4	-0.69
COC(=O)C1C(c2ccccc2)C(C(=O)N2CCOCC2)C1c1ccccc1 (stereo not drawn)	84*	0.2	22	0.8	-0.68
CC(=O)N1CCN(C(=O)COc2ccc(Br)cc2)CC1	89*	0.1	0	1	0.32
O=C1c2[nH]nc(-c3ccccc3O)c2C(c2cccc(Cl)c2)N1CC1CCCO1 (stereo not drawn)	70*	0.3	88*	0.1	-2.7
C=CCNC(=O)CN1CCC(O)(c2ccc(F)cc2)CC1	-8	1.1	-11	1.1	0.4
O=C(NCC1CCCCC1)c1ccco1	66*	0.3	30	0.7	-0.58
Cc1cc(C)nc(N2CCCC(C(=O)NCc3ccccc3)C2)n1 (stereo not drawn)	.	.	.	.	-0.26
Cc1ccc(-n2nc3c(c2NC(=O)c2c(-c4ccccc4Cl)noc2C)CS(=O)(=O)C3)c(C)c1	52*	0.5	79*	0.2	0.84
CC1(c2ccc3noc(-c4ccccc4)c3c2)OCCO1	50*	0.5	45	0.6	-0.01
CC(C)CCNC(=O)NC(=O)COc1ccccc1C#N	75*	0.3	48	0.5	-0.05
COc1cccc(CNC(=O)c2cc3ccccn3n2)c1	66*	0.3	-33	1.3	.
C/C(=N\N=C(/N)SC1CC(=O)N(c2ccc(Cl)cc2)C1=O)c1cccs1 (stereo not drawn)	14	0.9	-29	1.3	0.28
CCCSc1nnc(-c2cnn(-c3ccccc3)c2-n2cccc2)n1C	9	0.9	6	0.9	-0.46
CS(=O)(=O)N(CC(=O)Nc1ccccc1Sc1ccccc1)c1ccc(F)cc1	28	0.7	61*	0.4	-0.87
CCCCc1n[nH]c2c1C(=O)CC(C)(C)C2	36	0.6	38	0.6	0.65
CCOC(=O)C(C#N)C(Cc1ccccc1)c1ccco1 (stereo not drawn)	92*	0.1	70*	0.3	-0.37
O=C(O)Cn1nc(-c2ccccc2)c2ccccc2c1=O	9	0.9	-1	1	0.36
Cc1cc(OCC(=O)Nn2cnnc2)c(C)cc1Br	99*	0	90*	0.1	-0.1
COCCCNC(=O)Cn1nnc(-c2ccc(NC(=O)c3ccccc3F)cc2)n1	.	.	.	.	0.31
COC(=O)Cc1cc(=O)n2[nH]c(SC)nc2n1	22	0.8	64*	0.4	-0.46
O=C(NCCCn1ccnc1)NC(C(F)(F)F)C(F)(F)F	80*	0.2	68*	0.3	-0.04
CC(=O)N1C(C(=O)O)CSC1c1ccc(C)cc1 (stereo not drawn)	-25	1.2	-9	1.1	.
SMILES	CYP2C19 inhib	CYP2C19 activ	CYP2C9 inhib	CYP2C9 act	Pyk2 oligo antag
NC(=O)C1(N2CCCCC2)CCN(C(=O)NC23CC4CC(CC(C4)C2)C3)CC1	14	0.9	56*	0.4	0.43
NS(=O)(=O)c1ccc(CCNC(=O)CCCC2=NS(=O)(=O)c3ccccc3N2)cc1	3	1	14	0.9	-0.2
COc1cccc(-c2nnc3sc(C4CCCCC4)nn23)c1	84*	0.2	78*	0.2	-2.1
COCCn1c(-c2ccc(OC)cc2)nc2ccccc21	8	0.9	20	0.8	0.45
COc1cc(OC)cc(C(=O)OCn2nnc3ccccc3c2=O)c1	-20	1.2	-7	1.1	.
COC(=O)C1=C(C)NC(=O)CC1c1ccc(C(=O)OC)cc1 (stereo not drawn)	21	0.8	13	0.9	-0.74
Nc1ccc(-c2n[nH]c(=O)c3ccccc23)cc1N	-8	1.1	-54	1.5	-0.24
CCN(CC)C(=O)COc1ccc(CC(=O)O)cc1OC	-6	1.1	2	1	-0.27
Cc1ccc2c([N+](=O)[O-])c(C)ccc2n1	10	0.9	3	1	-0.49
CCC(Sc1nc2n[nH]c(C)c2c(=N)n1-c1cc(Cl)ccc1C)C(=O)N1CCOCC1 (stereo not drawn)	.	.	.	.	-0.72
Cc1ccc(Nc2ncnc3sc(C)c(C)c23)cc1	.	.	.	.	0.74
O=C(C1=COCCO1)N1CCN(C(c2ccccc2)c2ccccc2)CC1	4	1	67*	0.3	-0.92
Cc1cc(=O)n2[nH]c(-c3ccc(F)cc3)nc2n1	17	0.8	16	0.8	0.37
CCCNC(=O)NS(=O)(=O)c1cnccc1Sc1ccc(Cl)c(Cl)c1	-1	1	45	0.5	2.3
Cc1ccccc1C(=O)N1CCN(c2ccc([N+](=O)[O-])c(N3CCOCC3)c2)CC1	55*	0.5	59*	0.4	-1.4
CCCCSc1nc2c(cc1C#N)CCC2	58*	0.4	49	0.5	1.7
CC1Cc2ccccc2N1S(=O)(=O)c1cccc(C(=O)NCCCO)c1 (stereo not drawn)	52*	0.5	36	0.6	0.9
O=C(CSc1nnnn1-c1ccc2c(c1)OCO2)NCc1ccccc1	92*	0.1	33	0.7	-0.69
O=C1C2C3C=CC(C3)C2C(=O)N1CCc1ccccc1 (stereo not drawn)	90*	0.1	35	0.7	0.24
Cc1cc(C)n(CCc2nc(-c3ccco3)cs2)n1	32	0.7	-1	1	-0.43
O=C(COC(=O)CCC(=O)Nc1nccs1)NCc1ccco1	2	1	-1	1	0.2
COc1cc(OC)c(OC)cc1/C=N/NC(=S)NCC1CCCO1 (stereo not drawn)	5	1	65*	0.3	-0.55
Cn1c(SCC(=O)NCc2ccc3c(c2)OCO3)nnc1C1COc2ccccc2O1 (stereo not drawn)	28	0.7	34	0.7	0.08
COc1cc(NC(=O)Nc2cccc(C(C)=O)c2)cc(OC)c1OC	18	0.8	21	0.8	0.17
Cc1cc(/C=N/n2cnnc2)c(C)n1-c1ccc(OCc2ccccc2F)cc1	29	0.7	19	0.8	-0.1
CCOC(=O)C(NC(=O)c1ccccc1)(N1CCOCC1)C(F)(F)F (stereo not drawn)	13	0.9	-5	1.1	-0.01

Bioassay records (PubChem BioAssay)
